Experimental data as given in the supplement of paper PMC10412459.

Tested on: K562 SF3B1 K700E vs K562 SF3B1 WT
Assay: surviving fraction ratio K562 SF3B1 K700E / K562 SF3B1 WT (each relative to DMSO); higher = less selective killing of SF3B1 K700E cells
Details: 5 days
Experimental: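 Drug-sensitivity screen of an in-house 80-compound library in isogenic K562 SF3B1 K700E versus SF3B1 WT cells. 250 cells/well in 384-well plates were exposed 24 h after seeding to 0.5-1000 nM compound for 5 days, and viability was read by CellTiter-Glo. Surviving fraction is relative to DMSO, and the value is the ratio of surviving fraction in K700E to WT cells; the paper calls ratio <0.6 with P<0.01 selective.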

| Compound | surviving fraction ratio K562 SF3B1 K700E / K562 SF3B1 WT (0.5nM) | surviving fraction ratio K562 SF3B1 K700E / K562 SF3B1 WT (1nM) | surviving fraction ratio K562 SF3B1 K700E / K562 SF3B1 WT (5nM) | surviving fraction ratio K562 SF3B1 K700E / K562 SF3B1 WT (10nM) | surviving fraction ratio K562 SF3B1 K700E / K562 SF3B1 WT (50nM) | surviving fraction ratio K562 SF3B1 K700E / K562 SF3B1 WT (100nM) | surviving fraction ratio K562 SF3B1 K700E / K562 SF3B1 WT (500nM) | surviving fraction ratio K562 SF3B1 K700E / K562 SF3B1 WT (1000nM) |
| --- | --- | --- | --- | --- | --- | --- | --- | --- |
| Nc1ncn([C@H]2C[C@H](O)[C@@H](CO)O2)c(=O)n1 [decitabine] | 0.733 | 0.724 | 0.773 | 0.665 | 0.964 | 0.894 | 1.13 | 1.36 |
| CN(C)CC[C@H](CSc1ccccc1)Nc1ccc(S(=O)(=O)NC(=O)c2ccc(N3CCN(Cc4ccccc4-c4ccc(Cl)cc4)CC3)cc2)cc1[N+](=O)[O-] | 0.745 | 0.762 | 0.761 | 0.841 | 0.902 | 0.819 | 0.908 | 0.796 |
| Nc1nc(=S)c2[nH]cnc2[nH]1 [6-thioguanine] | 0.927 | 0.836 | 0.914 | 0.819 | 0.78 | 0.792 | 0.828 | 0.777 |
| Cc1ccc(-c2cc(C(F)(F)F)nn2-c2ccc(S(N)(=O)=O)cc2)cc1 [celecoxib] | 0.751 | 0.819 | 0.804 | 0.813 | 0.673 | 0.736 | 0.79 | 0.698 |
| C[C@]12CC[C@H](O)CC1=CC[C@@H]1[C@@H]2CC[C@]2(C)C(c3cccnc3)=CC[C@@H]12 | 1.04 | 0.918 | 0.91 | 0.915 | 0.899 | 1.01 | 0.995 | 0.937 |
